Results published in PubChem BioAssay.
“And” between values parts separate entries of the source, which are not always exact repeats. Equal entries are not always repeated. Inconclusive results are not listed. For some of these results: Entries with a potency or affinity are not part of this list. The source made the active and inactive calls. Unless noted, the rule behind the calls is not given here.

Columns and labels:
[1] = polyglutamine-triggered caspase-3 activation inhibitors, cell-based (AID 1583); conditions: polyglutamine-induced caspase-3 activation, cell assay; stronger effect = higher value;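 tested at 10 µM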
[2] = rescue of polyQ-huntingtin neuronal dysfunction in worms, whole organism, C. elegans mechanosensory neurons, N-terminal huntingtin (AID 1599); conditions: touch response, stronger effect = higher value
[3] = enhancers of glutamate uptake in motor neurons, MN-1 cell line (AID 1612); conditions: MN-1 motor neuron cells, stronger effect = higher value;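 note: tested at 1 µM final; 0% = mean of DMSO vehicle wells on each plate; positive means more glutamate uptake than control and negative means less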
[4] = reducers of polyQ inclusions in PC12 cells, cell-based, NGF-treated PC12, GFPQ80 (AID 1614); conditions: PC12 NGF-treated GFP-polyQ80 inclusion reduction;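 note: lower means fewer inclusions and 0 means no inclusions at all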
[5] = suppressors of polyglutamine aggregation in yeast, 75Q-TubH (AID 1616); conditions: S. cerevisiae 75Q-TubH polyglutamine aggregation suppression; stronger effect = higher value
[6] = circadian clock period modulators, cell-based, LOPAC library, luminescence reporter (AID 2774); conditions: circadian reporter cells, at 7 µM, actives lie on both sides;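 note: values are relative to mean of DMSO wells on each plate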
[7] = test system: Hepatitis C virus NS3 helicase; experiment: HCV NS3 helicase inhibitors, primary screen, biochemical, fluorescence polarization, LOPAC1280 library (AID 687035; in the data active = inhibition above about 37%); conditions: Purified HCV NS3 helicase, Cy5-dT15 ssDNA binding fluorescence polarization; stronger effect = higher value; concentration not given here
[8] = Cy5 fluorescence quenching or enhancement artefacts, artefact control for HCV NS3 helicase inhibitor project, biochemical, LOPAC1280 (AID 687037); conditions: Cy5-DNA-NS3h complex fluorescence interference counterscreen
[9] = test system: Aerobactin synthetase IucA (Klebsiella pneumoniae, hypervirulent); experiment: IucA enzyme inhibition, biochemical, LOPAC library, absorbance readout (AID 1346212); conditions: IucA enzyme assay, absorbance (OD) readout; stronger effect = lower value;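 tested at 8 µM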;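 note: 100% = no compound wells and 0% = no enzyme wells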
[10] = phospholipid biosynthesis inhibitors in animal cells, primary screen, cell-based, LOPAC library, screen 4 (AID 1347384); conditions: phospholipid biosynthesis inhibition screen, at 10 µM
[11] = hESC survival regulators, cell-based (AID 493140); conditions: human embryonic stem cell survival screen; stronger effect = higher value;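 note: cells exposed to compounds for four days before counting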
[12] = modulation of C. elegans fzo-1 (AID 1259413);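 note: fzo-1 mutant C. elegans worms in liquid wells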; conditions: C. elegans fzo-1 modulator screen, mean read-out; stronger effect = higher value
F380Y = experiment: modulators of BK channel variants, profiling panel, selectivity assay, cell-based, U2OS BacMam, thallium flux, beta subunits (AID 1259406;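 active = thallium flux through the channel raised or lowered by more than 3 SD from vehicle-only wells, actives on both sides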;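 note: initial slope of Thallos dye fluorescence rise after thallium is added; log ratio against the mean of 0.3% DMSO vehicle wells on the same plate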); conditions: at 30 µM
F380Y/beta1 = experiment: as above; conditions: at 30 µM
F380Y/beta2Delta = experiment: as above; conditions: at 30 µM
R275C = experiment: as above; conditions: at 30 µM
R275C/beta1 = experiment: as above; conditions: at 30 µM
R275C/beta2Delta = experiment: as above; conditions: at 30 µM
R275C/Slo1WT/beta2 = experiment: as above; conditions: at 30 µM
[13] = target: ATP-dependent translocase ABCB1 (Homo sapiens) (UniProt P08183); experiment: MDR1 (ABCB1) efflux transporter inhibition, cell-based (AID 377; in the data active = fluorescence slope change above about 50%); conditions: MDR1-expressing cells, fluorescent substrate accumulation slope; stronger effect = higher value; concentration not given here
Sequence of ATP-dependent translocase ABCB1 (Homo sapiens) (P08183 whole entry, looked up): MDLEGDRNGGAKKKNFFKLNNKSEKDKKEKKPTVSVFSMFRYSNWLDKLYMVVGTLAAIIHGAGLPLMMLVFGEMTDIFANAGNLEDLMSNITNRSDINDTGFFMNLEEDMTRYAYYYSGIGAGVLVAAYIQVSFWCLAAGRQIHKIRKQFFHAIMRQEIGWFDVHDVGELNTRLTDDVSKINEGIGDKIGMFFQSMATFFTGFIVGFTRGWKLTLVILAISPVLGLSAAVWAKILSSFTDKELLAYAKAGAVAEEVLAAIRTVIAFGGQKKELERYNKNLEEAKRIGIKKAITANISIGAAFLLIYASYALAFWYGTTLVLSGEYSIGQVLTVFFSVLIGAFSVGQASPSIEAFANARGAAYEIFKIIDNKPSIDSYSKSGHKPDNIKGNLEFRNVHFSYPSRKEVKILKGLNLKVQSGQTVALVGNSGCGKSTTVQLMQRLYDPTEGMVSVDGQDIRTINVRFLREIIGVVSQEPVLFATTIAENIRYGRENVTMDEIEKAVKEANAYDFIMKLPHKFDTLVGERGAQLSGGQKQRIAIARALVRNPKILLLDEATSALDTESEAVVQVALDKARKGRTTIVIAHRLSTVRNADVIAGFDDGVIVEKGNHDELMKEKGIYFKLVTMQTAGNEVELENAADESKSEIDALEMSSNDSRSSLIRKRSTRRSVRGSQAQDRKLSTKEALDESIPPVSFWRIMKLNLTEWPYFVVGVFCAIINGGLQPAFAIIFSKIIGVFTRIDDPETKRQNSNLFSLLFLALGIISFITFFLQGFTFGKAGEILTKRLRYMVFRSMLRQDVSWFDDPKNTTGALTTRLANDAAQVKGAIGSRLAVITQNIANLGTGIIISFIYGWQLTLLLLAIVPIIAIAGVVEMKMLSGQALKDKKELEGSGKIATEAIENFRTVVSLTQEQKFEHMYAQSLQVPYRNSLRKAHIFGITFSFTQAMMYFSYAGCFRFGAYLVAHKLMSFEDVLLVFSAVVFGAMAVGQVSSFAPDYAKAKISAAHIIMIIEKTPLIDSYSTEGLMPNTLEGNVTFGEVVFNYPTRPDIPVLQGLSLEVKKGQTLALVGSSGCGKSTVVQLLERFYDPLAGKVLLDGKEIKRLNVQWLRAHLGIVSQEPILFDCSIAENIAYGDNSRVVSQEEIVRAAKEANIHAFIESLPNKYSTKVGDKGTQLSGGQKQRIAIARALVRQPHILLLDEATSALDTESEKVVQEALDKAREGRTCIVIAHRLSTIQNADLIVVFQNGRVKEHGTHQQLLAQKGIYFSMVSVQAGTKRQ

| Compound | inhibition [1] [%] | rescue above control [2] | glutamate uptake change [3] [%] | inclusion score [4] | aggregation suppression score [5] | period change [6] | inhibition [7] | fluorescence ratio (interference) [8] | remaining activity [9] | outcome [10] | survival [11] | mean signal [12] | log fold change Tl+ flux (F380Y) | log fold change Tl+ flux (F380Y/beta1) | log fold change Tl+ flux (F380Y/beta2Delta) | log fold change Tl+ flux (R275C) | log fold change Tl+ flux (R275C/beta1) | log fold change Tl+ flux (R275C/beta2Delta) | log fold change Tl+ flux (R275C/Slo1WT/beta2) | fluorescence slope change [13] |
| --- | --- | --- | --- | --- | --- | --- | --- | --- | --- | --- | --- | --- | --- | --- | --- | --- | --- | --- | --- | --- |
| NCCc1ccc(O)cc1 | -15.4 | -11.7 | -2.56 | 2 | 1.19 | 0.035 h (inactive) | -3% (inactive) | 1 (inactive) | 98.4% (inactive) | inactive |  |  |  |  |  |  |  |  |  |  |
| CCC1(c2ccc(N)cc2)CCC(=O)NC1=O (configuration not stated) | 22.4 | 12.8 | 15.1 | 2 | 1.06 | 0.015 h (inactive) | -3% (inactive) | 1 (inactive) |  | inactive | 19.8 (inactive) | 262 (inactive) | 0.023 (inactive) | -0.0309 (inactive) | -0.00163 (inactive) | 0.0191 (inactive) | -0.00575 (inactive) | -0.0116 (inactive) | 0.0134 (inactive) |  |
| NCC(O)c1ccc(O)cc1 (configuration not stated) | -11.8 | -6.97 | -13.3 | 2 | 0.97 | -0.025 h (inactive) | -4% (inactive) | 1 (inactive) |  | inactive | 5.08 (inactive) |  |  |  |  |  |  |  |  |  |
| COc1ccc(C(CN(C)C)C2(O)CCCCC2)cc1 (configuration not stated) |  |  |  |  |  |  | -1% (inactive) | 1.1 (inactive) |  | inactive |  | 261 (inactive) | 0.00861 (inactive) | -0.0404 (inactive) | -0.0103 (inactive) | -0.109 (inactive) | 0.0103 (inactive) | -0.0272 (inactive) | 0.0327 (inactive) |  |
| CN(C)[C@@H]1C(=O)C(C(N)=O)=C(O)[C@@]2(O)C(=O)C3=C(O)c4c(O)cccc4[C@@](C)(O)[C@H]3[C@H](O)[C@@H]12 | -0.04 | -1.64 | -6.56 | 1 | 0.502 |  |  |  |  |  | 14.3 (inactive) | 260 (inactive) | 0.018 (inactive) | 0.0522 (inactive) | -0.0529 (inactive) | -0.057 (inactive) | 0.0468 (inactive) | -0.0649 (inactive) | -0.0058 (inactive) | 60.8% (active) |
| N[C@@H](Cc1ccc(N(CCCl)CCCl)cc1)C(=O)O | 9.42 | -0.78 | 15.9 |  | 1.07 |  |  |  | 104% (inactive) |  |  |  |  |  |  |  |  |  |  | 94.7% (active) |
| O=C(O)CCCc1ccc(N(CCCl)CCCl)cc1 | 25.6 | -3.71 | -0.49 |  | 0.0151 | -0.09 h (inactive) | -3% (inactive) | 1 (inactive) | 115% (inactive) |  | 4.5 (inactive) | 236 (inactive) | -0.0169 (inactive) | 0.0024 (inactive) | 0.0059 (inactive) | -0.0229 (inactive) | -0.022 (inactive) | 0.041 (inactive) | 0.0346 (inactive) |  |
| O=c1[nH]c2ccccc2n1C1CCN(CCCC(c2ccc(F)cc2)c2ccc(F)cc2)CC1 | 13.8 | 6.31 | 15.9 |  | 1.1 | 0.045 h (inactive) | -3% (inactive) | 1 (inactive) | 122% (inactive) | inactive | 4.67 (inactive) |  |  |  |  |  |  |  |  | 147% (active) |
| O=c1[nH]c2ccccc2n1CCCN1CCC(n2c(=O)[nH]c3cc(Cl)ccc32)CC1 |  |  |  |  |  | -0.195 h (inactive) | -3% (inactive) | 1 (inactive) | 105% (inactive) | inactive | 7.33 (inactive) |  |  |  |  |  |  |  |  |  |
| CC(C)N(CCC(C(N)=O)(c1ccccc1)c1ccccn1)C(C)C (configuration not stated) | -16.9 | -8.3 | 24.3 | 2 | 1.38 | 0.265 hour (inactive) and -0.11 hour (inactive) | 0% (inactive) and -1% (inactive) | 1 (inactive) | 98.9% (inactive) and 93.2% (inactive) | inactive | 11.6 (inactive) | 254 (inactive) | -0.0248 (inactive) | 0.0372 (inactive) | 0.00612 (inactive) | 0.00817 (inactive) | -0.022 (inactive) | -0.0143 (inactive) | 0.00641 (inactive) | 52.1% (active) |
| Clc1ccc(COC(Cn2ccnc2)c2ccc(Cl)cc2Cl)cc1 (configuration not stated) | 55.1 |  | 16.9 |  | 0.0462 |  |  |  |  |  | 50.1 (inactive) | 173 (inactive) | -0.0888 (inactive) | -0.0732 (inactive) | -0.182 (active) | -0.00134 (inactive) | 0.0779 (inactive) | 0.0329 (inactive) | -0.0527 (inactive) | 66.2% (active) |
| CCC1(C2=NCCN2)Cc2ccccc2O1 (configuration not stated) |  |  |  |  |  | 0.07 h (inactive) | -1% (inactive) | 1 (inactive) | 82.2% (inactive) | inactive |  |  |  |  |  |  |  |  |  |  |
